# From ChEMBL document CHEMBL4513216, “Probing the Open Global Health Chemical Diversity Library for Multistage-Active Starting Points for Next-Generation Antimalarials” (ACS Infect Dis, 2020)
# Out of some 68,000 compounds screened, about 2,700 (4%) showed an effect of 50% or more. For the sample, strong results were picked, then their nearest neighbours and some compounds at random.
# System: Plasmodium berghei
# Test: Screen against P. berghei liver stage (PbLuc), transformed with Luciferase, at 2uM
# Type: functional, HepG2
# Details: tested at 2 uM
row,Structure (SMILES),INHIBITION [%]
1,COc1cc(C)nc(N2CCN(C(=O)CCc3cscn3)CC2)n1,-8.58
2,COc1cc(C)c(S(=O)(=O)CC(=O)N(C)C(C)C)cc1OC,10.72
3,CCN(CCSc1ccccc1)C(=O)c1cn(C2CCC(N)CC2)nn1 (stereo not given),50.61
4,O=C(NCC1CCCO1)c1nc2c(s1)CCCN2Cc1ccccc1 (stereo not given),29.3
5,Cc1cccc2nc(CN3CCCC3Cn3cncn3)cn12 (stereo not given),78.28
6,CCc1ncncc1C(=O)N1CCCN(Cc2ccccc2C)CC1,-23.42
7,COCCNc1c(C#N)c2c(c3nncn13)CN(C)CC2,18.59
8,O=C(CCc1nccs1)N1CCCC(N2CCNC2=O)C1 (stereo not given),7.74
9,CCN(C)C[C@@H]1CN(S(=O)(=O)c2ccc(C#N)cc2)C[C@@H]1CO,14.82
10,CNc1cc(C2CN(Cc3coc(C)n3)CCO2)nc(C)n1 (stereo not given),-13.51
11,CCn1c(CC2CCN(S(=O)(=O)c3cccc(C)c3)CC2)nn(C)c1=O,38.96
12,CN1CCN(C(=O)c2cccn2C)c2ccccc2C1,-9.98
13,CC(Cc1ccc2c(c1)OCO2)c1cn(CCc2c[nH]cn2)nn1 (stereo not given),46.58
14,Cc1nc(O)cc(C2CCCN(C(=O)CN(C)c3ccccc3)C2)n1 (stereo not given),-14.36
15,c1cnc(N2CCC(OCCN3CCCCC3)C2)nc1 (stereo not given),56.47
16,C[C@H]1C[C@H]2CN(C(=O)CCOc3ccccc3)CC[C@H]2O1,-12.84
17,CC(C(=O)N1CCc2sccc2C1)N1CCC(S(N)(=O)=O)CC1 (stereo not given),44.37
18,Cc1cc(C(C)NC(=O)c2cnc3onc(C)c3c2)c(C)o1 (stereo not given),4.49
19,CCCn1cc(CNCC(c2ccc(C)s2)N2CCOCC2)cn1 (stereo not given),10.46
20,O=c1[nH]c2nc(N3CCCC3)ncc2c(=O)n1-c1cccc(F)c1,22.51
21,Cc1cc(C(=O)N2CC[C@@H]3CN(C)S(=O)(=O)[C@@H]3CC2)no1,-27.81
22,CC(NCC1CCN(CCO)CC1)c1ccc(OC(F)(F)F)cc1 (stereo not given),47.68
23,O=C(c1ccco1)N1C2CCC(O)(CC2)C1CO (stereo not given),3.38
24,Cc1ccc(S(=O)(=O)Nc2ccc(-n3cccc3C(=O)O)c(C)c2)s1,-1.14
25,Cc1nc2c(c(NC3CC3)n1)CCN(C(=O)CCO)CC2,-10.44
26,Cc1cc(-c2cnc(NCc3ccc4c(c3)OCO4)nc2C(C)C)on1,-0.95
27,COCC(=O)N1CCC2(CC1)C(=O)N(Cc1cccnc1)CCN2C,33.3

row,Structure (SMILES),INHIBITION [%]
1,CCn1cnnc1C1CCN(C(=O)c2cc(OC)ccc2OC)CC1,-33.61
2,Cc1nc2c(c(Nc3ccccn3)n1)CN(S(C)(=O)=O)CC2,-48.89
3,Cc1nc(CC(=O)N2CCN(CCOc3ccccc3)CC2)cs1,65.5
4,NS(=O)(=O)N1CCc2ccc(NC(=O)CC(F)(F)F)cc21,6.91
5,Nc1ccnc(N2CCCC(CO)(Cc3cccc(Cl)c3)C2)n1 (stereo not given),57.51
6,Cc1cc(CNc2ccnn2C)ccc1-n1cncn1,14.93
7,CCOCC1CCN(C(=O)C(c2cccc(F)c2)N(C)C)CC1 (stereo not given),-15.23
8,CN(Cc1ccc(C(=O)Nc2sccc2C#N)cc1)Cc1ccno1,26.74
9,O=c1c2sccc2nc2n1CCN(Cc1ccccc1C(F)(F)F)CC2,26.56
10,O=C(CSCC1CC1)N1CCCC2(CCC(=O)N(CC3CC3)C2)C1 (stereo not given),1.42
11,Cc1cccc(CN2CCCC23CCNC3)n1 (stereo not given),63.89
12,CNc1cc(C)nc(C2CN(Cc3cc[nH]n3)CCO2)c1 (stereo not given),21.37
13,Cc1ccc(CN2CCC3(CCC(=O)N3CC(=O)N(C)C)CC2)s1,22.71
14,CNC(=O)c1cc(C)nc(C2(C)CCCN2c2cc(C)ncn2)n1 (stereo not given),-4.78
15,O=c1c2sccc2nc2n1CCN(Cc1ccc(F)c(F)c1)CC2,15.72
16,O=C(c1ccnnc1)N1CCC2(CC1)CN(c1ccccn1)CCO2,-0.91
17,CC1CN(Cc2nnsc2Cl)CCN1c1nccs1 (stereo not given),24.82
18,Cc1c(C2N3CC4(C(C)C)CN2CC(C(C)C)(C3)C4=O)[nH]c(=O)[nH]c1=O (stereo not given),-2.5
19,CCN(Cc1ccncc1)C(=O)C1COc2c(cccc2OC)C1 (stereo not given),57.75
20,CC1CN(c2ncccc2C(=O)Nc2cccc3c2CCCC3)CCN1 (stereo not given),39.51
21,CC(C)(C)NC[C@@H]1CCC[C@@H]2CN(Cc3csnn3)C[C@@H]21,-21.74
22,Cc1cnc(N2CC[C@@H]3O[C@@H](COCc4ccccn4)CC[C@@H]32)nc1,-7.26
23,Cc1ccc(CN2CCc3ncnc(-c4cccnc4)c3CC2)o1,18.57
24,Cc1csc(CNC(=O)NC(C)c2ccc3c(c2)OCCO3)n1 (stereo not given),39.83
25,Cc1nc(NCCC23CCCN2CCC3)cc(C2CCCNC2)n1 (stereo not given),55.66
26,CCc1nccn1CCCNC(=O)CN1CCN(c2ncccn2)CC1,52.57
27,c1cncc(N2CCOCC3(CCCN(Cc4cccs4)C3)C2)c1 (stereo not given),-26.24

row,Structure (SMILES),INHIBITION [%]
1,Cc1cncc(CN2CC[C@@](O)(CNC(=O)c3c[nH]cn3)[C@H](O)C2)c1,19.36
2,Cc1nc(CCN)cc(N2CCC(O)(c3ccccc3)C2)n1 (stereo not given),23.18
3,Cc1cccc2cc(C(=O)N3CCC(F)(F)CC3)n(C)c12,28.1
4,COc1ccc(C[C@H]2CN(C(=O)c3cscn3)CC[C@@H]2OC)cc1,-6.39
5,CCCn1cc(NC2CCSCC2)cn1,46.58
6,CC(C)OCCN(Cc1cccc(O)c1)C1CCC(O)CC1 (stereo not given),11.78
7,Cc1ccc2[nH]c(=O)c(CNCCCN3CCOCC3)cc2c1,22.39
8,COc1ccc(C(C)NC(=O)Nc2nnc(C)s2)c(OC)c1 (stereo not given),58.69
9,Cc1noc(C)c1CN1C[C@@H]2COC[C@H](C(=O)N3CCCCO3)[C@@H]2C1,-60.98
10,Cc1noc(C)c1CN1C[C@@H](C(=O)O)[C@H](c2ccccc2)C1,-0.59
11,Cc1noc(C)c1CNCc1ccccc1N(C)C1CCN(C)CC1,50.46
12,COc1cccc(CN(C)CCCn2cnc3c(N)ncnc32)c1,-51.87
13,N#Cc1cccc(C(=O)N2CC(c3nc(-c4cccnc4)no3)C2)c1,25.53
14,Cc1cc2c(cc1C)OC1(C=C2)CCN(CC(=O)N2CCOCC2)CC1,54.2
15,CC(C)NC(=O)N1CCOC2(CCCN(c3cccc(C#N)c3)C2)C1 (stereo not given),24.82
16,COC(=O)c1ccc(S(=O)(=O)N(C)CC(N)=O)c(Cl)c1,-3.54
17,O=C(NCC1(Sc2ccccc2)CC1)c1cc[nH]n1,32.51
18,Cn1c(=O)n(C)c2cc(C3SCC(=O)Nc4ccsc43)ccc21 (stereo not given),74.91
19,CC(C)c1ncncc1C(=O)N1CCN(Cc2cccnc2)CC1,33.61
20,CN(CCc1ccccc1)Cc1c(C2CCNCC2)[nH]c2ncccc12,2.56
21,Cc1ccc(F)cc1C(=O)OCC1CCCN1C(N)=O (stereo not given),5.48
22,COC1CCN(C(=O)CC(C)(C)C)CC(=O)N(C)c2ccccc21 (stereo not given),51.71
23,CC(C)NC(=O)[C@@H]1CC[C@@H]2[C@@H](CCN2Cc2cn(C)c3ccccc23)O1,29.43
24,Cc1ccsc1CN(C)CCc1scnc1C,57.75
25,O=C(CCN1CCCCO1)NC1CCCN(CC2CCCCC2)C1 (stereo not given),-0.88
26,NC(=O)NC(=O)C(c1ccccc1)N1CCN(Cc2ccccc2)CC1 (stereo not given),16.8
27,Cc1cc(C)nc(C2CCN(C(=O)CCn3nnc4ccccc43)C2)n1 (stereo not given),13.22

row,Structure (SMILES),INHIBITION [%]
1,Cc1cccc(NC2CCN(C(=O)Nc3ccccn3)CC2)n1,-7.13
2,CCC1CN(CC(=O)NCCC#N)CCO1 (stereo not given),21.72
3,CC(C)Cc1cc(C(=O)NC(C)C)[nH]n1,31.66
4,CC(C)N(C)Cc1nnc2n1CCN(Cc1ccncc1)CC2,-2.32
5,O=C(Nc1cnn(CCN2CCOCC2)c1)c1cc(F)ccc1F,53.03
6,c1cc(-c2noc(C3CCC3)n2)cc(N2CCCCC2)n1,-23.44
7,Cc1cccc(C(=O)N2CCCC(c3noc(C)n3)C2)n1 (stereo not given),-11.71
8,O=C(COc1cccc2c1CCC2=O)NCCc1cccs1,-27.22
9,O=C(CN1CCNC1=O)NCc1ccc2sccc2c1,-18.57
10,CC(C)OC(=O)N1CCCCC1CCn1cccn1 (stereo not given),29.71
11,Cc1ncsc1C(=O)N1CCN(Cc2ccccc2)CC1C (stereo not given),-12.06
12,O=C(NCc1cccs1)[C@H]1CC[C@@H]2[C@@H](CCN2c2ncccn2)O1,-23.39
13,CC(C)CCc1nc(CN2CCOC(Cn3cncn3)C2)cs1 (stereo not given),7.13
14,COc1ccc(C(=O)NS(=O)(=O)c2cccc(C#N)c2)cc1,66.2
15,Cc1noc(C)c1CN1CCc2ncc(CN(C)C)n2CC1,1.48
16,Cc1cnc(NC2CCN(CC(=O)Nc3ccccc3)CC2)nc1C,76.82
17,Cc1cc(C)n(C2CCCN(C(=O)c3cccc4[nH]ncc34)C2)n1 (stereo not given),-15.33
18,Cc1ncc(CN(C)C(=O)Nc2cccc(N3CCNC3=O)c2)s1,-82.26
19,CC1CCC(O)(CSc2nnnn2C)CC1 (stereo not given),4.91
20,CS(=O)(=O)N1CCC(c2nnc(Cn3ccnc3)n2C2CC2)CC1,-13.72
21,Cc1cccc(C)c1OCCNC(=O)NC(C)c1nncn1C (stereo not given),64.53
22,CS(=O)(=O)Cc1ccc(CNc2ncc(C#N)cc2Cl)cc1,-35.5
23,CN1CCN([C@@H]2CN(C(=O)c3cc4cccc(F)c4[nH]3)C[C@H]2O)CC1,-17.65
24,CN(C)C(=O)CNC(=O)c1nc(C2CC2)n(-c2ccccc2Cl)n1,65.76
